# Data published in PubChem BioAssay AID720541 (National Center for Advancing Translational Sciences (NCATS), 2013).
# Out of some 1,300 compounds screened, about 420 (32%) were called active. Roughly 32% stayed inconclusive and do not appear here. Calls come from the whole dose curve; as a rule, active = well fitted inhibition curve with a large enough effect; inconclusive = small, poorly fitted or top-dose-only effect; inactive = no such curve, though single readings can be large or run the other way. The list shows a part of the results.
# Molecular target: C-terminal-binding protein 1 (Homo sapiens) (UniProt Q13363)
# Assay: qHTS for Inhibitors of the Phosphatase Activity of Eya2: Carboxyl-terminal binding protein (CtBP) Counterscreen for Cherry-picked Compounds; note: nearly all actives have a fitted effect of over 65% in size
# Conditions: purified protein-protein binding, AlphaScreen, 3 h; series mostly up to 46.1 µM
# Method in brief: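 AlphaScreen using 25 nM GST-E1A with 25 nM CtBP-6xHIS; compounds at 2.5 nM–46 uM final, 2 h at room temperature, then donor/acceptor beads (20 ug/mL) for 1 h in the dark. Signal normalized to E1A peptide inhibitor (maximum inhibition) and DMSO.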
# Potency is the fitted concentration of half-maximal effect.
row,SMILES,Potency
1,CCOC(=O)c1[nH]c2ccc(C(=O)OC)cc2c1C(=O)OCC,10.7 µM (active)
2,CN(Cc1ccccc1F)c1nc(-c2cccnc2)nc2ccccc12,inactive
3,CN(C)c1ccc(/C=C/c2ccnc3ccc(-c4ccccc4)cc23)cc1,12 µM (active)
4,CN(C)CCCN1c2ccc(O)cc2Sc2ccc(Cl)cc21,12 µM (active)
5,c1ccc2c(c1)nc(Nc1ccc(N3CCCCC3)cc1)c1nncn12,15.1 µM (active)
6,N#Cc1c(=O)c2nc(NCc3ccccc3)ncc2n2ccccc12,4.26 µM (active)
7,CCOc1ccc(S(=O)(=O)NCc2ccc(C)cc2)c2cccnc12,inactive
8,O=C(c1cccc(S(=O)(=O)Nc2ccccc2Cl)c1)N1CCN(c2ccccc2O)CC1,15.1 µM (active)
9,Cc1cc(NS(=O)(=O)c2ccc(NC(=O)c3cc4c(=O)n5ccccc5nc4s3)cc2)nc(C)n1,6.75 µM (active)
10,CCN(CC)c1ccc(NC(=S)NC(=O)c2cccs2)cc1,10.7 µM (active)
11,Cc1ccc(Nc2nc(-c3cccnc3)nc3ccccc23)cc1,inactive
12,CCC(=O)c1cn(CC(=O)Nc2c(C)cccc2C)c2ccccc12,inactive
13,CCOC(=O)/C(C#N)=C/c1ccc(OC(=O)c2ccccn2)cc1,7.57 µM (active)
14,CCN1CCN(c2nn3c(=O)c4ccccc4nc3c3ccccc23)CC1,9.53 µM (active)
15,COc1ccccc1CNC(=O)CSc1ccc(-c2ccccn2)nn1,8.49 µM (active)
16,COC(=O)C(Sc1ccc(Cl)cc1)C1SC(=S)N(Cc2ccccc2)C1=O (stereo unspecified),inactive
17,NCC(=O)Nc1ccc(Cl)cc1C(=O)c1ccc[nH]1,inactive
18,Brc1ccc(Cn2c(-c3ccc(Br)o3)nc3ccccc32)o1,inactive

row,SMILES,Potency
1,O=C(Cc1ccccc1F)Nc1cccc(S(=O)(=O)N2CCCCC2)c1,inactive
2,Nc1ccc(O)cc1,12 µM (active)
3,Cc1ccc(OCC(=O)Nc2cc(NC(=O)COc3ccc(C)c(C)c3)cc(C(=O)O)c2)cc1C,inactive
4,O=S(=O)(Nc1cccc2cccnc12)c1ccccc1Br,9.53 µM (active)
5,Oc1c(Br)cc(Br)cc1CNc1cccc2cccnc12,5.36 µM (active)
6,CC(C)Cc1nc2oc3c(=O)[nH]cnc3c2c2c1CCC2,15.1 µM (active)
7,Cn1c(=O)n(Cc2ccc(F)cc2)c(=O)c2c1nc1n2CCN1Cc1ccco1,10.7 µM (active)
8,Cc1cccc(C#Cc2ccccc2)n1,inactive
9,CCOC(=O)c1cnc2c(C#N)cnn2c1N,10.7 µM (active)
10,COc1ccc(NC(=O)c2cc(S(=O)(=O)N3CCc4ccccc43)cn2C)cc1OC,inactive
11,O=C(/C=C/c1cccc([N+](=O)[O-])c1)Nc1cccc(NC(=O)c2cccs2)c1,inactive
12,Cc1ccc(Nc2c(-c3ccccn3)nc3ccc(C)cn23)cc1,4.26 µM (active)
13,CS(=O)(=O)c1ccc2nc(NC(=O)c3ccccc3Cl)sc2c1,inactive
14,CCOc1ccc2[nH]cc(-c3csc(N)n3)c2c1,12 µM (active)
15,COc1cc(CNCc2ccc(OC)cc2OC)cc(OC)c1,inactive
16,O=[N+]([O-])c1ccc(/C=C2\C=Cc3ccccc32)cc1,7.57 µM (active)
17,Cc1cc(/C=C2\C=Cc3ccccc32)ccc1N(C)C,8.49 µM (active)
18,Cc1ccc(C2CC(c3ccc(Br)cc3)=NN2C(=O)CSC2=NN3CCCC(=O)N=C3S2)cc1 (stereo unspecified),inactive
